Data published in PubChem BioAssay.
Measured potencies and affinities stand elsewhere. Results filed as inconclusive are left out. Calls of active or inactive are those of the source.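 How the source made its calls, unless noted: active means signal drop whose fitted half-maximal concentration is at most twice the top valid dose, in every test run; inconclusive means mixed calls across runs, poor fit, or flat 30 to 70% inhibition; inactive means wrong direction, flat within 30%, or potency beyond limit.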

What was measured:
[1] = HeLa cell cytotoxicity, dose response, cytotoxicity control, ATP luminescence, cherry-pick samples (AID 687004;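 active means a fitted half-maximal concentration no higher than twice the top valid tested dose, with signal falling as cells die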)
[2] = cytotoxicity in PAX8-dependent RMG-1 cells, dose response, cell-based, cherry-pick (AID 687029);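 further: cells exposed to compound for 96 hours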
[3] = cytotoxicity in IOSE-T80 ovarian epithelial cells, dose response, selectivity assay for PAX8 inhibitor project, cell-based, cherry-pick (AID 687032;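 active means fitted half-maximal concentration for viability loss no higher than twice the top valid dose, in every repeat run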;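 further: cells exposed to compound for 96 h before reading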)
[4] = inhibitors of CMV-promoter luciferase reporter, dose response, counter-screen for Pax8 inhibitor project, cell-based, HEK293, luminescence, dry powder (AID 743020;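 active means signal-lowering compounds whose fitted half-maximal concentration is at or below twice the top tested dose in every run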;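 further: HEK293 cells stably expressing the CMV luciferase reporter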)
[5] = non-specific cell cytotoxicity, dose response, cytotoxicity control for PAX8 inhibitor project, plate reader, dry powder samples (AID 743021; call rule not given here)
[6] = IGROV1 ovarian cancer cell cytotoxicity, dose response, PAX8 inhibitor project, plate reader, dry powder samples (AID 743043; call rule not given here;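 further: more negative means fewer viable cells or more cytotoxicity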)
[7] = IOSE-T80 ovarian epithelial cell cytotoxicity, dose response, cytotoxicity control for PAX8 inhibitor project, plate reader, dry powder samples (AID 743045; call rule not given here;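 further: more negative values mean more cell killing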)
[8] = cytotoxicity in OVCAR8 ovarian cancer cells, dose response, PAX8 project, cell-based, plate reader, dry powder samples (AID 743197; call rule not given here)

Measured: outcome

O=c1[nH]c(CN2CC=C(c3ccccc3)CC2)nc2cc(C(F)(F)F)ccc12
inactive: [1]

COC(=O)C1=C(C(=O)OC)C2OC1c1cc3ccccc3cc12
inactive: [2] | [3]

N#CC1c2ccccc2-n2nncc2CN1Cc1cc(Cl)cc(Cl)c1 (stereo not drawn)
inactive: [2] | [3] | [4] | [5]

O=c1[nH]c2ccccc2n1C1CCN(C(c2cccc3ccccc23)c2nnnn2-c2ccc3c(c2)OCCO3)CC1 (stereo not drawn)
inactive: [2] | [3] | [4] | [5]

COc1ccc(-n2nnnc2C(CCc2ccccc2)N2CCC(n3c(=O)[nH]c4ccccc43)CC2)cc1 (stereo not drawn)
inactive: [2]

CC[C@@]1(O)C(=O)OCc2c1cc1n(c2=O)Cc2cc3c(NC(=O)CN)cccc3nc2-1
inactive: [2] | [3] | [4] | [5]

C[C@H]1CCC/C=C/[C@@H]2C[C@H](O)C[C@H]2[C@H](O)/C=C/C(=O)O1
inactive: [2] | [3] | [4] | [5]

O=C(Cc1cccnc1)N1CCCCN2[C@H](C1)[C@H](c1ccc(C#CC3CCCC3)cc1)[C@@H]2CO
not listed: [1]
inactive: all other assays above

O=c1[nH]c2ccccc2n1C1CCN(C(CCc2ccccc2)c2nnnn2Cc2ccccc2)CC1 (stereo not drawn)
inactive: [2] | [3] | [4]

COc1cc2c(c(OC)c1OC)-c1ccc(O)cc1[C@@H](NC(C)=O)CC2
inactive: [2] | [3] | [4] | [5]

CC1=C(N2CC2)C(=O)C(CO)=C(N2CC2)C1=O
inactive: [2] | [3] | [4]

O=c1[nH]c2ccccc2n1C1CCN(C(CCc2ccccc2)c2nnnn2-c2ccc3c(c2)OCCO3)CC1 (stereo not drawn)
inactive: [2]
